Assay in all cases: PBM binding z-score (relative to random genomic background probes); higher = stronger binding; sequences stand for … in GC…GCGATTGACAGCGTAGAATGAAGG
The test system of test [1] is FXR:RXRa (NR concentration 270 nM, RXRa partner concentration 90 nM). In outline:
(§1)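 The probes on custom Agilent 4×180K protein-binding microarrays were double-stranded, with 34-nt variable regions bearing direct-repeat seeds, single-nucleotide variants, half-site ablations and random human genomic background sequences. Incubation lasted 1 h with ligand-free nuclear receptor dimers in PBS pH 7.4, 2% milk, 0.02% Triton X-100, 1 mM DTT, 0.2 mg/mL BSA and 0.4 mg/ml salmon testes DNA. Antibodies against each partner (one per run) detected bound dimers, and fluorescence scans were regression-normalized. Binding z-scores take the random background probes as reference.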

For test [2], the system named is LXRa:RXRa (NR concentration 270 nM, RXRa partner concentration 90 nM). The procedure, abridged: as §1
The test system of test [3] is LXRa homodimer (NR concentration 270 nM). In outline: as §1
Test [4] concerns LXRb:RXRa (NR concentration 270 nM, RXRa partner concentration 90 nM). In outline:
as §1

In test [5] the test system is LXRb homodimer (NR concentration 270 nM). The procedure, abridged:
as §1

The subject of test [6] is PPARa:RXRa (NR concentration 270 nM, RXRa partner concentration 90 nM). In outline:
as §1

For test [7], the system named is PPARg:RXRa (NR concentration 180 nM, RXRa partner concentration 90 nM). The procedure, abridged:
as §1

Test [8] deals with PPARg:RXRa 270nM:90nM, anti-RXR (NR concentration 270 nM, RXRa partner concentration 90 nM). In outline: as §1
Test [9] deals with PPARg:RXRa 30nM:10nM, anti-RXR (NR concentration 30 nM, RXRa partner concentration 10 nM). In outline:
as §1

For test [10], the system named is PPARg:RXRa 90nM:30nM, anti-RXR (NR concentration 90 nM, RXRa partner concentration 30 nM). The procedure, abridged:
as §1

For test [11], the system named is PPARg:RXRa DBDmut IVT, anti-RXR (DBD mutation: RXRa K156A/R161A, NR concentration 270 nM, RXRa partner concentration 90 nM). The procedure, abridged: as §1
Test [12] concerns PPARg:RXRa IVT, anti-PPARg (NR concentration 270 nM, RXRa partner concentration 90 nM). The procedure, abridged:
as §1

Test [13] has as its system PPARg DBDmut:RXRa IVT, anti-PPARg (DBD mutation: PPARg1 K132A/R137A, NR concentration 270 nM, RXRa partner concentration 90 nM). The procedure, abridged:
as §1

For test [14], the system named is PPARg DBDmut IVT, anti-PPARg (DBD mutation: PPARg1 K132A/R137A, NR concentration 270 nM). The procedure, abridged: as §1
For test [15], the system named is PPARg homodimer (NR concentration 180 nM). In outline: as §1
In test [16] the test system is PXR:RXRa (NR concentration 270 nM, RXRa partner concentration 90 nM). The procedure, abridged: as §1
Test [17] concerns PXR homodimer (NR concentration 270 nM). In outline:
as §1

The test system of test [18] is RARa:RXR (NR concentration 270 nM, RXRa partner concentration 90 nM). In outline: as §1
For test [19], the system named is RARa homodimer (NR concentration 270 nM). The procedure, abridged:
as §1

Test [20] has as its system RARb:RXRa (NR concentration 270 nM, RXRa partner concentration 90 nM). The procedure, abridged: as §1

In the case of TCATATAGGGAAAAGGTGAAAGTCGGTGTGGTAA, the PBM binding z-score in test [1] amounted to 1.4; in test [2], 1.47; in test [3], 0.577; in test [4], 1.64; in [5], 0.109; in test [6], 4.56. The PBM binding z-score in test [7] stood at 7.27; in test [8], 7.61; in test [9], 6.66; in test [10], 8.2; in test [11], 3.91; in [12], 3.56. For the same sequence, the PBM binding z-score in test [13] is 0.616; in test [14] it was 0.751; in [15], 1.68; in test [16] it was 1.21; in [17], 0.873; in test [18], 2.17. Also, the results for the PBM binding z-score in test [19] and in test [20] were 1.17 and 1.9, respectively.
For the sequence ACCTCTAGGTAAAGTTCAGTGAAAGATCGATAGA, the PBM binding z-score in test [1] is 0.698; in test [2], 1.23; in [3], 0.94; in test [4] it was 0.893; in test [5], 0.102; in test [6], 1.58. Moreover, the PBM binding z-score was 1.08 in test [7]; 2.32 in test [8]; 0.584 in [9]; 1.63 in test [10]; 1.91 in [11]; 1.47 in [12]. The PBM binding z-score is -0.268 in test [13]; 0.284 in [14]; 0.684 in test [15]; 1.61 in test [16]; 1.03 in test [17]; 0.806 in test [18]. In addition, the values for the PBM binding z-score in test [19] and in [20] were 0.172 and 2.41, respectively.
Turning to TCAGAAAGGTGAAGGTAACTCAGGTACGCAGTCG, the PBM binding z-score in [1] was 1.82; in test [2], 2.61; in [3] it was 0.105; in test [4], 1.67; in test [5] it was -0.156; in test [6], 2.97. Also, the PBM binding z-score in test [7] was 1.75; in test [8], 3.44; in test [9] it was 4.63; in [10], 4.04; in test [11] it was 4.06; in test [12], 2.93. The PBM binding z-score in test [13] worked out at 0.125; in [14], 0.136; in test [15], 0.958; in test [16], 1.12; in [17], 0.164; in [18] it was 1.88. For the same sequence, the PBM binding z-score in [19] came to 0.504; in test [20] it was 3.25.
For CGTCCAAGGTCAGCAGGTCAGTGATAGCGACGTG, the PBM binding z-score is 5.6 in test [1]; 3.86 in test [2]; 0.399 in test [3]; 2.59 in test [4]; -0.265 in test [5]; 4.52 in test [6]. Further, the PBM binding z-score in test [7] was 4.13; in [8], 4.45; in test [9], 1.15; in test [10], 3.05; in test [11], 3.28; in test [12], 3.76. For the same sequence, the PBM binding z-score in test [13] was -0.113; in [14], -0.161; in test [15] it was 2.53; in [16] it was 3.41; in test [17], 0.512; in test [18] it was 4.49. Besides, the PBM binding z-score in [19] worked out at 1.26; in test [20] it was 5.45.
Turning to CGTCCAAGGTCAGTAGGTCAGTGAAAGCGACGTG, the PBM binding z-score in test [1] is 4.68; in test [2] it was 3.18; in test [3], 0.336; in test [4], 2.78; in [5] it was 0.0496; in test [6] it was 5.1. For the same sequence, the PBM binding z-score stood at 6.2 in test [7]; 6 in test [8]; 2.74 in test [9]; 4.9 in [10]; 5.03 in test [11]; 6.09 in test [12]. The PBM binding z-score was determined as 0.33 in test [13]; 0.924 in test [14]; 4.32 in test [15]; 3.23 in [16]; 0.64 in [17]; 4.46 in test [18]. Moreover, the PBM binding z-score in test [19] is 1.39; in [20], 5.
Consider TGAATCAGGTTAAAGATCAGGGAACGTGGCGTCG, for which the PBM binding z-score was 0.631 in test [1]; 0.732 in [2]; -0.19 in test [3]; 0.221 in test [4]; -0.0822 in test [5]; 3.29 in test [6]. In addition, the PBM binding z-score in test [7] came out at 4.92; in test [8] it was 5.85; in test [9], 5.28; in test [10], 6.34; in test [11] it was 2.15; in test [12] it was 3.33. For the same sequence, the PBM binding z-score in [13] was 0.98; in test [14], 0.175; in test [15], 0.529; in [16], 0.343; in test [17], -0.173; in [18], 1.17. Further, the figures for the PBM binding z-score in test [19] and in test [20] were 0.262 and 0.993, respectively.
For the sequence ACTTACGGGTCAACGAGGTTATAGCCCGCGTATA, the PBM binding z-score in [1] amounted to 6.28; in test [2], 4.99; in test [3] it was 0.779; in [4] it was 4.32; in test [5], 0.557; in [6] it was 5.47. For the same sequence, the PBM binding z-score in test [7] was found to be 4.98; in test [8] it was 5.37; in [9], 2.01; in test [10], 4.01; in test [11] it was 3.54; in [12], 3.99. Also, the PBM binding z-score in [13] was 0.579; in test [14], 0.364; in [15], 2.12; in test [16], 5.03; in [17], 2.93; in test [18] it was 4.97. Also, the PBM binding z-score in test [19] is -0.101; in [20], 4.03.

Values taken from the supplement of paper PMC6555819.
